The results in this text go back to PubChem BioAssay (NCI).

Compounds without any hit were thinned out: in the full panel of roughly 83,000, 20% have a hit.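 Each cell line was grown in a 96-well plate and treated with one concentration of compound for 48 hours. Values below 10 were considered active.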 A number with no mark means an inactive call. Activity calls are given as the source filed them.

The subject of the experiment is HL-60(TB) leukemia. Put plainly: NCI-60 one-dose screen, 48 h (100 = growth as untreated, 0 = no growth, -100 = all killed). Conditions: 10 µM unless noted.
Turning to `ClC1=C(Cl)C(Cl)=C(Cl)C1=C/C=C/c1ccccc1`, the growth is -45.5% (active). For `NC(=O)[C@@H]1Cc2ccccc2CN1C(=O)c1ccc2c(c1)Cc1ccccc1-2`, the growth was 72.2%. Turning to `COc1ccc(CSc2nnc(SCC(=O)Nc3ccc(Cl)cc3)s2)cc1`, the growth is 56.9%. Take `COCCOC(=O)COc1ccc(OC)cc1`: the growth is 90.7%. As for `N#Cc1c(-c2cccc(Cl)c2)cc(-c2cccc(F)c2)[nH]c1=O`, the growth was -58.3% (active).

Take `O=C/C=C/c1ccc([N+](=O)[O-])cc1`: the growth was 106%. In the case of `CC1(n2nnnc2N2CCCN(c3ncccc3N)CC2)CCC1`, the growth was 102%.

With `COc1cc2c(cc1OCCCN1CCN(CCCOc3cc4c(cc3OC)C(=O)N3CC(F)(F)C[C@H]3C=N4)CC1)N=C[C@@H]1CC(F)(F)CN1C2=O`, the growth is 15.7%. Regarding `Nc1ccc2c(c1)Cc1cc(NC(=O)C(F)(F)F)ccc1-2`, the growth is 98.4%. `O=C(Nc1ccc(Cl)c(Cl)c1)O/N=C\c1c(Cl)ccc([N+](=O)[O-])c1Cl`: the growth was -61.4% (active).

With `Clc1ccc(N/N=C(/c2ccccc2)c2ccccn2)nc1`, the growth was 3.11% (active).

Take `CCCCCOC(=O)c1cccc(NC(=O)CN(CC)CC)c1`: the growth was 101%. In the case of `COc1ccc(/C=N/Nc2c3ccccc3nc3ccccc23)cc1`, the growth is 92.9%.

Take `O=C1CC[C@H](c2ccc(O)c3c2C(=O)[C@@H]2O[C@@H]2C3=O)c2cccc(O)c21`: the growth is -20.5% (active). With `COc1ccc(-c2cc(-c3ccc(Nc4nc(Nc5ccccc5)nc(Nc5ccc(Cl)cc5)n4)cc3)nc(N)c2C#N)cc1` the figure was 33.1%; with `S=c1nn[nH]n1C1CCCCC1`, 79.8%.

For the compound `COC(=O)CCC1=C(C)C(C)=N/C1=C\c1[nH]c(-c2ccc[nH]2)cc1OC`, the growth was -21.8% (active).

With `c1ccc(N2CCN(c3nncc4ccccc34)CC2)nc1`, the growth is 96.6%. With `CCN(CC)c1ccc(/C=N/NC(=O)CSc2nc3ccccc3c(=O)n2Cc2ccc(S(N)(=O)=O)cc2)c(O)c1` the figure was -19.7% (active).

For `CC1(C)OC2C(CO)OC(n3ccc(=O)[nH]c3=O)C2O1` (stereo not given), the growth is 105%.

Regarding `COc1ccc(-c2csc(NC(=O)c3cc(O)c(O)c(O)c3)n2)cc1`, the growth is 62.4%.

`Cn1cc(-c2ccc3ncc(-c4ccc(CC(=O)Nc5cc(C(C)(C)C)no5)cc4)nc3c2)cn1`: the growth is 40.4%.

Turning to `O=C(C(Br)Br)C(Br)C(Br)c1ccccc1` (stereo not given), the growth is 88.8%. Turning to `COc1ccc2c(c1)c(-c1nonc1-c1c[nH]c3ccc(Br)cc13)cn2C`, the growth was 53.2%. On to `OC(c1ccc(Cl)cc1)(c1ccc(Cl)cc1)C(O)(c1ccc(Cl)cc1)c1ccc(Cl)cc1`, for which the growth was 51.2%. `O=C(O)Cn1ccc2ccccc21`: the growth was 104%. As to `Cc1ccnc2c(OCc3ccccc3)cccc12`, the growth was 111%. With `O=C(Nc1ccncc1)C(=O)c1cn(S(=O)(=O)c2ccccc2F)c2ccccc12`, the growth is 12.7%.

On to `C1=CN2CC(c3ccccc3)=NNC2c2ccccc21` (stereo not given), for which the growth was 81.6%. Consider `COc1ccccc1OCC(=O)N1CCCCCC1`, for which the growth is 93.6%. For `Nc1ccccc1NC(=O)CCCCCCC(=O)Nc1ccc2c(c1)/C(=C/c1ccc[nH]1)C(=O)N2`, the growth is -10.2% (active).

As to `COc1cc2c(=O)n(CCN(C)C)c3c4cc5c(cc4ccc3c2cc1OC)OCO5`, the growth was 8.03% (active).

Take `COc1ccc(Nc2ccnc(NCCCNc3ccnc4cc(Cl)ccc34)n2)cc1`: the growth was -68.6% (active). `COc1cc(Nc2ccnc(NCCNc3ccnc4cc(Cl)ccc34)n2)cc(OC)c1`: the growth is 11.9%.

Take `Cc1cc(N2CCCCC2)cc(C)c1-c1csc(NC(=O)c2ccncc2)n1`: the growth was 21.8%. Take `CC(C)[C@@]12C[C@@H](OC(=O)[C@H]3CO3)[C@@](C)(O1)[C@@H]1CC[C@@H](C)[C@H]1[C@@H]2OC(=O)/C=C/c1ccccc1`: the growth is 67%. As to `O=c1c2c3c(sc2n2c(-c4cc(-c5ccccc5)no4)nnc2n1Cc1ccccc1)CCCC3`, the growth was 72.8%. Take `CCN1/C(=C/C=C/C=C/c2sc3ccccc3[n+]2CC)Sc2ccccc21`: the growth is -58.4% (active).

On to `COc1cc2c(c(OC)c1OC)C(=O)CC(c1cccc(C(=O)Nc3ccccc3Br)c1)O2` (stereo not given), for which the growth was 76.5%. `C#Cc1cccc(NC(=O)C2CCCN(C(=O)CCl)C2)c1` (stereo not given): the growth is 34% [8.25 µM].
